Coupling enz – qHTS Assay for Inhibitors of Fructose-1,6-bisphosphate Aldolase from Giardia Lamblia: Coupling assay counterscreen; coupling enzyme system counterscreen, AmpLite Red fluorescence; activity change, negative = inhibition, % at 58.2 µM, hits read low; 0.67% of 290,000 active; in the data active means activity change below about -30%
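First, compound is pin-transferred into glyceraldehyde-3-phosphate coupling-enzyme reagent at 57.5 uM final and held 10 min at RT. Next, substrate, coupling system and AmpLite Red are added. After 20 min RT, fluorescence (525/598 nm) is read.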
Tau fluor cs – Counterscreen qHTS for Inhibitors of Tau Fibril Formation, Fluorescence Polarization; tau K18 P301L Alexa594 fluorescence, heparin fibrillization; Potency, µM (highest dose often 57.7 µM), without a hit: top-dose activity change, negative = decrease; 0.93% of 280,000 active; AID 1463, 2008; further: potency means the concentration at half of the fitted maximal effect; nearly all actives have a fitted effect of over 55% in size
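Human tau K18 P301L (15 uM unlabeled, 0.24 uM Alexa 594-labeled) in 100 mM sodium acetate pH 7 with 20 uM heparin, 6 hr at 37 C. ThT 30 uM added, 1 hr ambient; Alexa 594 FP and total fluorescence read at 555/632 nm.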
Tau ThT inhib – qHTS for Inhibitors of Tau Fibril Formation, Thioflavin T Binding | recombinant tau K18 P301L (four-repeat tau fragment), heparin-induced fibrillization, ThT fluorescence | Potency, µM (highest dose often 57.4 µM), for inactives: at the highest dose activity, negative = inhibition, most hits filed as inhibitors | 2.1% of 270,000 active; further: potency means the concentration at half of the fitted maximal effect; nearly all actives have a fitted effect of over 55% in size
Target sequence (P10636 561-689 P618L limits assumed): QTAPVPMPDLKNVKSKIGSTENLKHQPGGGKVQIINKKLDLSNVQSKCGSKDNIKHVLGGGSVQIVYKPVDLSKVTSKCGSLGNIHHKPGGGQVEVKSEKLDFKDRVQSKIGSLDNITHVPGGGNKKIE
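In this qHTS, human K18 P301L tau is incubated with compound and heparin for 6 hr at 37 C, and Thioflavin T fluorescence then reports fibril load.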
Tau FP inhib – qHTS for Inhibitors of Tau Fibril Formation, Fluorescence Polarization | Microtubule-associated protein tau (Homo sapiens), P10636 | K18 P301L tau heparin fibrillization, Alexa594 FP, 6 h | Potency, µM (doses to about 57.7 µM), for the others: at the top dose activity, negative = inhibition, actives largely listed as inhibitors | 0.39% of 280,000 active | AID 1468, 2008; further: potency means the concentration at half of the fitted maximal effect; nearly all actives have a fitted effect of over 55% in size
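Quantitative HTS format: compounds meet 15 uM recombinant K18 P301L tau and Alexa 594-tau tracer in 100 mM sodium acetate pH 7; 20 uM heparin triggers fibrillization at 37 C over 6 hr; FP gives the signal.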
Sfp inh – qHTS Assay for Inhibitors of Bacillus subtilis Sfp phosphopantetheinyl transferase (PPTase); 4'-phosphopantetheinyl transferase ffp (Bacillus subtilis), Q9F4F7; Biochemical Sfp PPTase activity, qHTS; Potency, µM, for the others: largest response in the series, negative = inhibition, most hits filed as inhibitors; 3.5% of 310,000 active;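 further: the enzyme is Sfp with the accession as filed and its product quenches rhodamine fluorescence; potency means the concentration at half of the fitted maximal effect; 0% = enzyme reaction without inhibitor and -100% = no enzyme wells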
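Step 1, compound plus 15 nM Sfp-PPTase, 15 min, room temperature. Step 2, add rhodamine-CoA (5 uM) and BHQ-2-YbbR (12.5 uM). Step 3, read 525/598 nm fluorescence at 0 and 30 min.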
An asterisk follows results filed as active; ? = inconclusive; · = no result given; [ ] = dose if it differs, or a comment. An excerpt weighted towards active compounds, which were near 5.2% of everything screened. Unless noted, the call rests on the fitted dose curve; in most records, active means well fitted curve in the direction sought with a large enough effect; inconclusive means small, poorly fitted or top-dose-only effect, or another doubt; inactive means no such curve, though single readings can be large; an effect the other way counts as inactive or inconclusive. Unless noted, on the % scale 0 is the no-effect control and ±100 the full control effect.

SMILES	Coupling enz	Tau fluor cs	Tau ThT inhib	Tau FP inhib	Sfp inh
Cc1ccc(S(=O)(=O)Nc2cc(Cl)c3oc4c(c3c2)CCCC4)cc1	·	?	-6.8%	?	·
CSc1ccccc1N=Cc1nc(-c2ccccc2)oc1O	-10.2	?	20µM*	-10.7%	-25.9%
O=C(CCn1ccc2cc(S(=O)(=O)N3CCCC3)ccc21)NCc1ccccc1Br	·	-7.0%	9.4%	-0.1%	·
O=Cc1ccc(-c2nc3ccccc3s2)o1	-0.5	-2.3%	?	-8.8%	2.0%
CCN(CC)C(=O)c1cc([N+](=O)[O-])cc2c1-c1ccc([N+](=O)[O-])cc1C2=C(C#N)C#N	-33.6*	?	31.6µM*	?	70.8µM*
O=S(=O)(O)O	·	·	·	·	-2.2%
COc1ccc(C(C#N)=C2C=CC(=NO)C=C2)cc1	0.5	-51.7%	·	-29.8%	25.1µM*
COc1ccc(N2CCN(CCCNC(=O)c3cnn(-c4ccc(F)cc4)c3-n3cccc3)CC2)cc1	·	-9.9%	-16.5%	12.8%	·
O=C1OC(c2ccc(Cl)cc2)=C/C1=C/c1cccnc1	-0.7	·	·	·	-0.8%
COc1cc(OC)cc(-n2c(=O)c3ccccc3n(Cc3ccccc3C#N)c2=O)c1	·	-20.6%	-10.1%	-7.7%	·
CSc1cccc(Nc2cc(C(=O)NC3CCCCC3)c3ccccc3n2)c1	·	?	2.3%	-4.5%	·
COc1ccc2nc(/C=N/NC(=O)[C@@H]3CCCN3C(=O)OC(C)(C)C)ccc2c1	-1.9	-10.4%	-10.7%	6.2%	89.1µM*
COc1ccc(C(=O)Nc2nnc(S(=O)(=O)N3CCC(C)CC3)s2)cc1OC	2.9	?	12.6µM*	0.8%	6.9%
COC(=O)c1sccc1NC(=O)C1CC=CCC1C(=O)O (stereo not given)	3.9	-2.0%	-7.2%	-0.2%	13.0%
CCOC(=O)c1sc2nc(N3CCOCC3)c3c(c2c1N)CCCC3	0.0	-18.1%	-11.9%	-2.0%	7.3%
CCOC(=O)c1c(C)[nH]c(N=Nc2ccc(C)cc2C)c1C	-22.1	?	6.31µM*	13.0%	?
O=[N+]([O-])c1ccc(Cl)c(/C=N/N2CCN(c3ccccc3)CC2)c1	6.0	?	?	7.7%	0.8%
CC(C(=O)Nc1cc([N+](=O)[O-])ccc1Cl)N1CCN(c2ccc(O)cc2)CC1 (stereo not given)	-5.2	-25.4%	?	0.9%	56.2µM*
CCOC(=O)C1=C(N)Oc2cc(C)[nH]c(=O)c2C1c1ccncc1 (stereo not given)	0.7	3.8%	-5.3%	-1.6%	17.6%
COc1ccc(CNC(=O)CCc2c(C)c3cc4c(C)c(C)oc4cc3oc2=O)cc1OC	·	-1.1%	-0.4%	-3.5%	·
Cc1ccc(C)c(NC(=S)/C(=C(\[O-])c2ccc(Cl)s2)[n+]2ccccc2)c1	-40.3*	-14.6%	?	-5.6%	50.1µM*
Cc1cccc(Oc2nc3ccccn3c(=O)c2/C=C(\C#N)c2nc3ccccc3s2)c1C	·	-17.3%	-4.2%	-18.5%	·
COc1ccc(C(=O)CSc2nnc(-c3cccnc3)n2Cc2ccco2)cc1	-0.8	-4.4%	-12.6%	-6.0%	-0.3%
CN(C)CCCn1cc(C2=C(c3c[nH]c4ccccc34)C(=O)NC2=O)c2ccccc21	-11.4	20µM*[quencher]	12.6µM*	2.3%	-14.5%
CCCc1ccc(OC(=O)c2cccs2)cc1	0.0	-11.8%	-10.6%	-12.6%	?
SMILES	Coupling enz	Tau fluor cs	Tau ThT inhib	Tau FP inhib	Sfp inh
COc1ccc(SCC(CC(C)C)N2CCN(CCc3ccccc3)CCC2=O)cc1 (stereo not given)	0.4	·	·	·	?
Cn1c(SCC(=O)N/N=C/c2ccccn2)nnc1-c1ccccc1	4.2	-8.4%	-16.9%	1.4%	44.7µM*
Cc1[nH]c2ccccc2c1/C=N/NC(=O)C1CC1(c1ccccc1)c1ccccc1 (stereo not given)	-3.7	5.01µM*[quencher]	?	-5.2%	2.4%
COc1ccc(C2=CSC3=C(C(=O)c4cccc(S(=O)(=O)N(C)C)c4)CCN23)cc1	2.6	?	25.1µM*	?	0.9%
O=C(Nc1nc2c(s1)CCc1ccccc1-2)c1cccs1	-11.4	?	?	-13.6%	-9.5%
CC1CCN(S(=O)(=O)c2ccc3nc(Nc4ccc(C#N)cc4)ccc3c2)CC1	·	?	?	14.1µM*	·
CCN(CC(=O)Nc1ccc(NC(C)=O)cc1)CC(=O)Nc1cccc(Cl)c1	1.1	·	·	·	4.4%
CC1=C(CC/C(C)=N/NC(N)=S)C(C)(C)CCC1	-3.5	-10.7%	?	8.9%	44.7µM*
O=C(N=Nc1c(O)[nH]c2ccc([N+](=O)[O-])cc12)c1ccccc1[N+](=O)[O-]	1.7	?	?	5.0%	8.4%
CCOc1ccc(S(=O)(=O)N(C(=O)c2ccncc2)c2ccc3oc(C)c(C(=O)OC)c3c2)cc1	·	-20.4%	?	13.1%	·
CC(=O)Nc1ccc(-c2csc(NC(C)c3ccccc3)n2)cc1 (stereo not given)	-0.8	?	?	10.8%	50.1µM*
Cn1ccnc1SCC(=O)c1cccc(Br)c1	0.9	-12.3%	?	-4.4%	-3.2%
CC1=CC(C)(C)NC(=S)N1c1cccc2cc(S(=O)(=O)O)ccc12	-9.7	-28.8%	31.6µM*	?	20µM*
CCN(CC)C(=O)C1CCCN(C(=O)Nc2ccc3nsnc3c2)C1 (stereo not given)	3.5	-20.4%	14.1µM*	?	-12.4%
C=CCSSSCC=C	0.0	6.4%	9.2%	-0.6%	39.8µM*
Cn1c(=O)c2[nH]c(-c3ccccc3)c(O)c2n(C)c1=O	-3.4	-16.8%	?	?	14.1µM*
Cc1ccc(S(=O)(=O)NCCNC(=O)c2nonc2N)cc1	-0.1	1.8%	-1.1%	-3.5%	8.7%
O=C(O)c1cccc(N2C(=O)C3C4C=CC(C4=C(c4ccccc4)c4ccccc4)C3C2=O)c1 (stereo not given)	-0.3	-6.0%	8.6%	-9.6%	35.5µM*
Cc1ccc(NC(=O)C(OC(=O)c2ccc(F)cc2)c2ccccc2)cc1Cl (stereo not given)	-2.1	?	-0.9%	?	30.1%
CCc1cccc2c(C(=O)COC(=O)/C=C/c3ccc(O)c(OC)c3)c[nH]c12	-2.3	15.8µM*[quencher]	?	-8.7%	11.3%
CCCC(=O)OCc1cnc(C)c2oc(=O)c(C(=O)Nc3ccc(F)cc3C)cc12	·	-9.3%	-9.3%	-1.6%	·

Compound activity: PubChem BioAssay, National Center for Advancing Translational Sciences (NCATS)
